Screening results deposited in PubChem by National Center for Advancing Translational Sciences (NCATS).
IL-1B inflam inh – qHTS for Inhibitors of Inflammasome Signaling: IL-1-beta AlphaLISA Primary Screen; THP-1 LPS/ATP IL-1B secretion, AlphaLISA, 16 h; active compounds read low; activity change, % at 57.5 µM; 360,000 tested, 4.7% active; AID 743279, 2014; in the data active = activity change below about -50%; inconclusive = mostly about -30% to -49%
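Secreted IL-1B measured by AlphaLISA bead assay after 16 h compound exposure of THP-1 cells; compounds (final up to 57.5 uM) added 1 h before LPS (250 ng/mL) and ATP (1.25 mM) stimulation; lower signal means less secretion.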
HT1080-NT tox – qHTS for induction of synthetic lethality in tumor cells producing 2HG: qHTS for the HT-1080-NT fibrosarcoma cell line; HT-1080-NT fibrosarcoma viability, CellTiter-Glo ATP luminescence, 48 h; Potency, µM (highest dose often 46.1 µM), inactives show top-dose activity, negative = less viability, actives largely listed as cytotoxic; 360,000 tested, 1.6% active; AID 686970, 2013;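 also: NT is the 2HG producing partner of a matched IDH1 knockdown line; potency is read from the fitted curve at half-maximal effect; 0% = DMSO-treated cells and -100% = media-only wells without cells; nearly all actives have a fitted effect of over 55% in size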
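Fibrosarcoma NT cells, 750 per well in 5% FBS RPMI, were exposed to compound for 48 hours. Viability: CellTiter-Glo luminescence.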
DT40 TDP1 CPT – qHTS for Inhibitors of human tyrosyl-DNA phosphodiesterase 1 (TDP1): qHTS in cells in presence of CPT. chicken DT40 Tdp1-/-;hTDP1 cells + 20 nM CPT, ATP luminescence, 48 h. Potency, µM (top dose mostly 46.2 µM), for the others: at the highest dose activity change, negative = growth inhibition, hits mostly inhibitors. 420,000 tested, 12% active; also: potency is read from the fitted curve at half-maximal effect; nearly all actives have a fitted effect of over 55% in size
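Cell growth measured by CellTiter-Glo luminescence after a minimum 48 h, 37 C compound exposure with 20 nM CPT in Tdp1-knockout DT40 cells stably expressing hTDP1, seeded 400/well; qHTS titration format.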
ALOX12 inh – Primary qHTS assay for inhibitors of human arachidonate 12S-lipoxygenase (ALOX12): Round 2; Polyunsaturated fatty acid lipoxygenase ALOX12 (Homo sapiens), P18054; Potency, µM (doses to about 108 µM), without a hit: at the top dose activity change, negative = inhibition, usual class: inhibitors; 580,000 tested, 1.1% active; purified 12hLO, xylenol orange hydroperoxide absorbance; also: potency is read from the fitted curve at half-maximal effect
Target sequence (P18054 whole entry, looked up): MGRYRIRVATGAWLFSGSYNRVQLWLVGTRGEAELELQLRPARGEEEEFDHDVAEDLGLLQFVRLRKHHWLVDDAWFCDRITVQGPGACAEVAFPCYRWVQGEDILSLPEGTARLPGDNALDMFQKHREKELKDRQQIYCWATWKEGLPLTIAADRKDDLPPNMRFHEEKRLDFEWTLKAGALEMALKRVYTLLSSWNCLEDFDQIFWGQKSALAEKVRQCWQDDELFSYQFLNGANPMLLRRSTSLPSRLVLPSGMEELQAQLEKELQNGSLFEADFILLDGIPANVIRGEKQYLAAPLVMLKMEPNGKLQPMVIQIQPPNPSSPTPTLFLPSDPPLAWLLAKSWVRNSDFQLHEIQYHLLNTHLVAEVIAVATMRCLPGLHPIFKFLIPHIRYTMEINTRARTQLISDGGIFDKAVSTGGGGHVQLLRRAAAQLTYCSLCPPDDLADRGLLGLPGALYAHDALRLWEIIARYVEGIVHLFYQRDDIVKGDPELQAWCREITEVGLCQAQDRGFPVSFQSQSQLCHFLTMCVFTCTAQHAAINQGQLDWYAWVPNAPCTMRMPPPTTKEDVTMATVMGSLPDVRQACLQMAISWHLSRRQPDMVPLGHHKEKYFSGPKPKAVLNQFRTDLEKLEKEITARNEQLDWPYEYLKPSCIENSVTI
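Purified human 12hLO at 150 nM in 25 mM Hepes, 0.01% Triton X-100, pH 7.0, preincubated 15 min at room temperature with compound. Reaction started with 40 uM arachidonic acid, 30 min at room temperature. Hydroperoxide measured by Fe-xylenol orange, 573/405 nm absorbance ratio.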
HT1080 IDH1KD tx – qHTS for induction of synthetic lethality in tumor cells producing 2HG: qHTS for the HT-1080-IDH1KD cell line. HT-1080 IDH1 knockdown viability, ATP luminescence, 48 h. Potency, µM (titrated, usually from 46.1 µM), without a hit: top-dose activity, negative = toxicity, usual class: cytotoxic. 360,000 tested, 2% active;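 also: potency is read from the fitted curve at half-maximal effect; 0% = DMSO wells and -100% = cell-free medium wells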
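Using the IDH1-knockdown HT-1080 line run in the same batch and compound series as the NT line, viability after 48 h at 37 °C was determined by CellTiter-Glo luminescence and expressed as % activity.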
DT40 TDP1 no CPT – qHTS for Inhibitors of human tyrosyl-DNA phosphodiesterase 1 (TDP1): qHTS in cells in absence of CPT; DT40 Tdp1-/- hTDP1 cells, no CPT, ATP luminescence, 48 h; Potency, µM (doses to about 46.2 µM), for inactives: at the highest dose activity change, negative = growth inhibition, most hits filed as inhibitors; 420,000 tested, 15% active; AID 686978, 2013; also: potency is read from the fitted curve at half-maximal effect; nearly all actives have a fitted effect of over 55% in size
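Growth of hTDP1-complemented DT40 Tdp1-knockout cells is measured by ATP luminescence after at least 48 hr compound exposure at 37 °C, with DMSO substituting for the 20 nM CPT used in the parallel screen.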
Starred values were filed as active, the others as inactive; i = inactive; ? = inconclusive; / = no result shown; [ ] = dose if it differs, or a comment. Many of the other results were omitted from the sample, so hits are more common in it than they were. Unless noted, calls follow the shape of the dose curve; as a rule, active = well fitted curve in the direction sought with a large enough effect; inconclusive = small, poorly fitted or top-dose-only effect, or another doubt; inactive = no such curve, though single readings can be large; an effect the other way counts as inactive or inconclusive. Unless noted, % is scaled to controls: 0 for no effect and ±100 for the full control effect.

SMILES | IL-1B inflam inh | HT1080-NT tox | DT40 TDP1 CPT | ALOX12 inh | HT1080 IDH1KD tx | DT40 TDP1 no CPT
CSc1ccc(Cl)c(C(=O)NCc2ccco2)c1 | -15 | 10% | 16µM* | 0% | 7% | ?
CC(=O)N1CCc2c(sc3c2c(=O)n(CCc2ccccc2)c(=O)n3Cc2ccccc2C)C1 | / | / | 15µM* | ? | / | 16µM*
O=C(CC(=O)Nc1ccc(Br)cc1)Nc1ccc(Br)cc1 | 12 | 1% | 13% | 0% | 0% | 10%
Cc1cc(N2CCN(c3ccccn3)CC2)n2cc(-c3ccccc3)nc2n1 | -10 | -5% | 21µM* | ? | -17% | 18µM*
CC(C)(C)C(=O)N1CCC(NC(=O)c2cc3ccccc3oc2=O)CC1 | / | / | / | -10% | / | /
Cc1cccc2cc(CN(CCCO)C(=O)Nc3cccc(Cl)c3)c(=O)[nH]c12 | -25 | -19% | 23µM* | 296% | -30% | 21µM*
CCCOc1ccccc1C(=O)N1CCC(c2nc3ccccc3s2)CC1 | / | / | 23µM* | ? | / | 10µM*
O=C(C=Cc1ccccc1F)c1ccccc1 | -65* | ? | ? | 4% | ? | ?
COc1cc2nc(N3CCCN(C)CC3)nc(N(C)C)c2cc1OC | / | -22% | ? | / | -17% | 18µM*
COc1ccccc1N1CCN(C(c2ccccc2)c2nnc(-c3ccccc3Cl)o2)CC1 (configuration not stated) | / | / | 29µM* | -10% | / | ?
O=C(NCc1ccc(Cl)cc1)c1cnn2ncccc12 | / | / | / | 19%[176 µM] | / | /
COc1cccc(C2CC(=O)Nc3cc4c(cc32)CCC4)c1 (configuration not stated) | 63 | 23µM* | 4.1µM* | 0% | 26µM* | 2.6µM*
Cc1ccc(C(C)C)c(OCCCCN2CCNCC2)c1 | -58* | -14% | 15µM* | ? | -9% | 16µM*
COc1ccccc1C(=O)Nc1cccc(NC(C)=O)c1 | -8 | 13% | -9% | -20% | 18% | 0%
S=C(N/N=C/c1ccc(Cl)cc1)N1CCOCC1 | 27 | 4% | 0.0092µM* | ? | 10% | 0.018µM*
c1ccc(-c2nc(-c3ccccc3)c(-c3ccccc3)nc2-c2ccccc2)cc1 | / | / | / | 18% | / | /
O=C1[C@@H]2C[C@@H](CN2CC2CC2)Oc2ccccc2N1Cc1ccc(OC(F)(F)F)cc1 | / | / | / | 80%[176 µM] | / | /
CCN(CC)CCOc1c(Br)ccc2c1sc1nc3n(c(=O)c12)CCC3 | -64* | ? | ? | 137%[57.4 µM] | ? | 21µM*
O=C(c1ccccc1Sc1ccc([N+](=O)[O-])cc1Cl)N1CCOCC1 | -72* | -3% | ? | -25% | -11% | ?
CC(C)OC(=O)c1cccc(NC(=O)c2ccccc2)c1 | -3 | -3% | 13µM* | 0% | -6% | 13µM*
O=C1CC(c2cccc([N+](=O)[O-])c2)c2c(ccc3ccccc23)N1 (configuration not stated) | -21 | ? | 13µM* | 14% | 12µM* | 8.2µM*
O=C(COC(=O)/C=C/c1ccccc1)NC1CCCCCC1 | -1 | 15% | -4% | -3% | 10% | -6%
CN(Cc1ccccc1)c1nc2c(c(=O)n(C)c(=O)n2C)n1Cc1ccc(F)cc1 | / | / | / | 2% | / | /
CC(=O)Nc1ccc(NC(=O)CSc2ccc(-c3sc(C)nc3C)nn2)cc1 | i | 0% | -22% | 0% | 15% | ?
COc1cc(CCC(=O)N2CCN(c3ccccc3)CC2)cc(OC)c1OC | 4 | 11% | -28% | -1% | 10% | ?
SMILES | IL-1B inflam inh | HT1080-NT tox | DT40 TDP1 CPT | ALOX12 inh | HT1080 IDH1KD tx | DT40 TDP1 no CPT
O=C(CSc1nnc(Cn2nnc3ccccc32)o1)N(Cc1ccc(Cl)cc1)c1ccccc1 | -52* | -5% | 7.3µM* | -5% | 3.3µM* | 7.3µM*
COc1ccc(N2CCN(C(=O)CSc3ccc(C)cc3)CC2)cc1 | -15 | 21% | -3% | -18% | 11% | ?
Cc1cc2cc(CNC(=O)c3ccc(Br)o3)ccc2n1C | 22 | 12% | 26µM* | ? | -4% | -27%
Cc1ccc(OCC(=O)Nc2ccc3oc(-c4cccnc4)nc3c2)cc1 | / | / | / | 24% | / | /
C(=N\N(Cc1ccccc1)c1ccccc1)/c1cccs1 | / | / | / | -15% | / | /
Cc1c(NC(=S)N/N=C/c2ccc(Br)cc2)c(=O)n(-c2ccccc2)n1C | -21 | -13% | ? | ? | -9% | -25%
CCCS(=O)(=O)N1CCC(N2CCN(Cc3ccc(F)cc3)C(=O)C2=O)CC1 | / | / | -5% | -16% | / | 0%
CCCn1c(-c2cc(OC)c(OC)c(OC)c2)nc2c1c(=O)[nH]c(=O)n2Cc1ccccc1 | 4 | -12% | 3.3µM* | ? | -28% | -97%
COc1ccc(C(=O)N2CCc3cc(OC)c(OC)cc3C2COc2ccccc2OC)cc1 (configuration not stated) | / | / | 16µM* | -12% | / | 29µM*
S=C(NCC1CC1)N/N=C/c1ccccc1Cl | 6 | 8% | ? | ? | 9% | 23µM*
Cc1cccc2c1nc1n2[C@@H](CNCc2nc3ccccc3n2C)COC1 | / | / | / | 78%[176 µM] | / | /
CCOC(=O)c1c(-c2ccc(F)cc2)csc1NC(=O)c1c(-c2ccccc2)noc1C | -4 | 0% | ? | -9% | ? | 21µM*
CC(=O)c1c(C)[nH]c(C(=O)OCc2nnc(-c3ccccc3)o2)c1C | 25 | -2% | ? | 0% | -16% | 13µM*
COc1ccccc1/C=C/C(=O)OCC(=O)c1cc(C)n(C)c1C | -14 | 23% | ? | 8% | 19% | ?
O=C(Oc1cccc2cccnc12)c1cccc([N+](=O)[O-])c1 | -99* | ? | 0.92µM* | ? | ? | 0.73µM*
O=S1(=O)CCSC[C@@H](CN2CCCC2)N1 | / | / | / | -6% | / | /
Cc1ccc(S(=O)(=O)NCCc2nnc3ccc(SCc4ccc(Cl)cc4)nn23)cc1 | / | / | / | 6% | / | /
CN1CCN(c2ncnc3ccc(-c4ccccc4Cl)cc23)CC1 | / | / | 16µM* | -12% | / | 21µM*
